In PubChem BioAssay (NCI):
This is part of a sample that, as a whole, favours compounds with a hit. Of some 83,000 tested, about 20% had one in any assay.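 Interpretation: 100, growth as untreated; towards 0, rising growth inhibition; 0, no net growth; 0 to -100, cell death. Compounds scoring below 10 were considered active.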 A number with no mark means an inactive call. The source made the active and inactive calls.

Test system: HL-60(TB) leukemia
Test: NCI-60 one-dose screen, 48 h (100 = growth as untreated, 0 = no growth, -100 = all killed)
Conditions: 10 µM unless noted

Row | SMILES | growth
1 | COc1cc(CSc2nc3ccc(C)cc3c(=O)n2-c2ccccc2)cc(OC)c1OC | 12.2%
2 | N#C/C(=C\c1ccc(Br)cc1)n1nnc2ccccc21 | 2.58% (active)
3 | CCCCCCCCN(CCO)CCCCCCCC | 100%
4 | CCN1C(=O)N(CC)C2C1NC(=S)N2/N=C/C=C/c1ccccc1OC (stereo not given) | -20.8% (active)
5 | Cc1ccc(-c2nc(N3CCN(C(=O)Nc4ccc(Cl)c(C(F)(F)F)c4)CC3)c3ccccc3n2)cc1 | 98.9%
6 | Fc1ccc(-c2nc(-c3ccc(-c4nc5ccc(F)cc5[nH]4)cc3)no2)cc1 | 96.3%
7 | COc1cc(/C=C/C(=O)c2ccc(F)cc2)ccc1OCCCCOc1ccc(/C=C/C(=O)c2c(C)nc3ccccc3c2C)cc1OC | 79.8%
8 | Cc1cc(C)c([I+]c2c(C)cc(C)cc2C)c(C)c1 | -64.3% (active)
9 | COc1ccccc1/C=C1\COc2ccc(O)c(O)c2C1=O | -21.9% (active)
10 | O=c1[nH]c(-c2cccc(F)c2)cc2cc(F)ccc12 | -24.6% (active)
11 | NNC(=O)Oc1c(Cl)cc(Cl)cc1[N+](=O)[O-] | 98.3%
12 | Cc1cccc[n+]1C1c2ccccc2-c2ccccc21 | 92%
13 | CN(C)C(=O)OCc1nc2c(N3CCOCC3)nc(-c3ccccc3)nc2n1C | -29.2% (active)
14 | Nc1ncnc2c1c(C(F)(F)F)cn2[C@@H]1O[C@H](CO)[C@@H](O)[C@H]1O | -26.1% (active)
15 | CCCCCCCCCCCC(=O)OC(C)C(=O)NCCCC (stereo not given) | 99.4%
16 | COC1/C=C/OC2(C)Oc3c(C)c(O)c4c(O)c(c(C=NOC(c5ccccc5)c5ccccc5)c(O)c4c3C2=O)NC(=O)/C(C)=C/C=C/C(C)C(O)C(C)C(O)C(C)C(OC(C)=O)C1C (stereo not given) | -13.8% (active)
17 | C=C1C(=O)O[C@H]2[C@H]1CC/C(COC(=O)/C=C\C(=O)NCc1ccc(Cn3c(=O)sn(CCCC)c3=O)cc1)=C\CC[C@@]1(C)O[C@@H]21 | -45.6% (active)
18 | Clc1ccccc1Nc1nnc(-c2ccncc2)s1 | 79.1%
19 | Oc1ccc(-c2[nH]c3ccccc3c2-c2nc3ccccc3o2)cc1 | 80.8%
20 | C=C(C)[C@@H]1CC[C@]2(C(=O)NCCCCCCN(CCCN)CCCN)CC[C@]3(C)[C@H](CC[C@@H]4[C@@]5(C)CC[C@H](OCCCN)C(C)(C)[C@@H]5CC[C@]43C)[C@@H]12 | 37% [100 µM]

Row | SMILES | growth
21 | Cc1ccc(CC(=O)O)c(C)c1 | 98%
22 | CCCCn1c(-c2ccc(C(=O)O/N=C(\N)c3ccc4ccccc4c3)cc2)nc(-c2ccccc2)c1-c1ccccc1 | 23.8%
23 | Cc1ccc(-c2cc3nc(-c4ccccc4)nc(C(Cl)Cl)n3n2)cc1 | 12.6%
24 | Clc1nc(-c2ccccn2)nc2sc3c(c12)CCCCCC3 | 96%
25 | Cc1cc(C)c(-c2c(N)cc(Br)cc2Br)c(N)c1 | 21.1%
26 | O=C(Nc1ccc(OS(=O)(=O)c2ccc(F)cc2)cc1)c1ccc(Cl)cc1 | 90.9%
27 | O=C(NCCCCCCCNC(=O)OCc1ccc2c(Cl)cc(Cl)c(O)c2n1)OCc1ccc2c(Cl)cc(Cl)c(O)c2n1 | -45.9% (active)
28 | CN(C)C(=O)Nc1nc2cc(Cl)c(Cl)cc2[nH]1 | -29.9% (active)
29 | CCn1c2ccccc2c2ccc(C(C)=O)cc21 | 118%
30 | CN(C)c1ccc(-c2c(C#N)c(N)n3nc(N)c(C#N)c3c2C#N)cc1 | 95.7%
31 | Cc1ccc(C(=O)NN2C(=O)CSC2c2ccc(Cl)cc2)cn1 (stereo not given) | 139%
32 | Cc1cn(C(C=O)OC(C=O)CO)c(=O)[nH]c1=O (stereo not given) | 103%
33 | Cc1[nH]ccc2cc3nc4ccccc4c3cc12 | 16.4%
34 | O=S(=O)(c1ccc(NCSc2nc3ccccc3s2)cc1)c1ccc(NCSc2nc3ccccc3s2)cc1 | 72.7%
35 | COc1cc2ncnc(Nc3cccc(Cl)c3F)c2cc1OC(=O)N1CCN(C)C[C@H]1C | 102%
36 | O=C(Nc1cn[nH]c1-c1nc2ccc(CN3CCOCC3)cc2[nH]1)NC1CC1 | -27.1% (active)
37 | N[C@H]1CCC[C@@H]1NCCCCN1C(=O)c2cccc3cc([N+](=O)[O-])cc(c23)C1=O | 29.4%
38 | NS(=O)(=O)N(c1cc(C(F)(F)F)cc(C(F)(F)F)c1)C1CCN(Cc2ccc(F)cc2)CC1 | 26.3%
39 | CC(C)C(=O)Cc1cnccn1 | 134%
40 | CCCCNC(=O)NS(=O)(=O)c1ccc(N2N=C(c3ccc(C)cc3C)CC2c2ccc(N(C)C)cc2)cc1 (stereo not given) | 14.4%
